Compound activity as filed in PubChem.
MCF10A rerep = A quantitative high throughput screen for small molecules that induce DNA re-replication in MCF 10a normal breast cells | MCF 10A DNA re-replication, Hoechst nuclear intensity, 48 h | Potency, µM (top dose mostly 46.1 µM), for inactives: at the top dose activity, positive = re-replication, usual class: activators | actives 2.9% (n = 350,000); further: % of control where 0% means no effect; nearly all actives have a fitted effect of over 50% in size
SW480 rerep = A quantitative high throughput screen for small molecules that induce DNA re-replication in SW480 colon adenocarcinoma cells | SW480 DNA re-replication, Hoechst DNA content imaging, 48 h | Potency, µM (titrated, usually from 46.1 µM), for the others: top-dose re-replication activation, actives largely listed as activators | actives 1.8% (n = 340,000) | AID 624297, 2012; further: % of control where 0% means no effect; nearly all actives have a fitted effect of over 55% in size
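Image-based read-out: total Hoechst fluorescence of nuclei (405 nm excitation, 500-530 nm emission), with hits raising the fraction of high-intensity nuclei. SW480 colon cells incubated 48 hr with compounds at 37 C.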
KB-3-1 tox = qHTS assay for MDR1-selective chemotherapeutics: Primary screen using the parental adenocarcinoma cell KB-3-1 | KB-3-1 viability, CellTiter-Glo ATP luminescence, 72 h | Potency, µM (highest dose often 46.1 µM), hits mostly cytotoxic | actives 1.4% (n = 400,000) | AID 1347075, 2019; further: on the % scale 0 is the no-effect control and ±100 the full control effect; nearly all actives have a fitted effect of over 60% in size
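Screening of KB-3-1 cells (DMEM, 10% FBS, phenol-red free) ran from lowest to highest compound concentration; after 72 h at 37 °C viability was read luminescently and curves fitted.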
KB-V1 MDR tox = qHTS assay for MDR1-selective chemotherapeutics: Primary screen using the drug-selected MDR subline cells KB-V1; KB-V1 MDR cells viability, CellTiter-Glo, 72 h; Potency, µM (highest dose often 46.1 µM), hits mostly cytotoxic; actives 3.4% (n = 400,000); AID 1347076, 2019; further: on the % scale 0 is the no-effect control and ±100 the full control effect; nearly all actives have a fitted effect of over 60% in size
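Drug-selected KB-V1 cells, grown in DMEM lacking phenol red with 10% FBS, receive compound titrations; after three days at 37 degrees C, surviving cell ATP is quantified by CellTiter-Glo luminescence and responses normalized and curve-fitted.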
12-LOX inh = Primary qHTS assay for inhibitors of human arachidonate 12S-lipoxygenase (ALOX12): Round 2. purified 12hLO, xylenol orange hydroperoxide absorbance. Potency, µM (doses to about 108 µM), without a hit: at the top dose activity change, negative = inhibition, most hits filed as inhibitors. actives 1.1% (n = 580,000); further: on the % scale 0 is the no-effect control and ±100 the full control effect
Target sequence (P18054 whole entry, looked up): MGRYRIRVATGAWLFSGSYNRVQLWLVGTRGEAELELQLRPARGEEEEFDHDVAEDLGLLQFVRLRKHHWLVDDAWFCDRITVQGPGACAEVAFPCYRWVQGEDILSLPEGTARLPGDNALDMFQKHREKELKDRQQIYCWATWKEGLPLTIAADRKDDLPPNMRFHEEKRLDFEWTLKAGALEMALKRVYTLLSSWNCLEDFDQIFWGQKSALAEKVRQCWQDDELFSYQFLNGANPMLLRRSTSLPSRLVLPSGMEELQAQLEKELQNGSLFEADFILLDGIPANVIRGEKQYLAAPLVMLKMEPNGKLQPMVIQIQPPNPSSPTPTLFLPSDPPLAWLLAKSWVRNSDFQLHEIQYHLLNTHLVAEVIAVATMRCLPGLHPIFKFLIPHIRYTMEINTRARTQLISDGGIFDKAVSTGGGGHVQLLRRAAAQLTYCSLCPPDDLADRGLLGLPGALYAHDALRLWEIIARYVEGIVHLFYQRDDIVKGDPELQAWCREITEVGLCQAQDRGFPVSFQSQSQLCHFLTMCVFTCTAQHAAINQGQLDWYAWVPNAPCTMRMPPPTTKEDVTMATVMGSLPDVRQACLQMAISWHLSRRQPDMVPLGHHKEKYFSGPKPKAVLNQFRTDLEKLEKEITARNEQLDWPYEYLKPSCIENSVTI
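Purified human 12hLO (150 nM final) in 25 mM Hepes, 0.01% Triton X-100, pH 7.0 was preincubated 15 min at room temperature with compound. Then 40 uM arachidonic acid was added, 30 min. Hydroperoxide was read by Fe-XO absorbance ratio 573/405 nm.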
PINK1 expr mod = A Quantitative High throughput Screen to Identify Chemical Modulators of PINK1 Expression; PINK1 immunofluorescence, high-content cytometry, 24 h; Potency, µM (highest dose often 76.6 µM), without a hit: at the top dose activation (PINK1 increase), usual class: activators; actives 0.2% (n = 410,000); AID 624263, 2012; active means well fitted activation curve with a large enough effect; inconclusive means small, poorly fitted or top-dose-only effect; cell line not stated here; further: % of control where 0% means no effect; nearly all actives have a fitted effect of over 65% in size
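Measures PINK1 amount and localization on or inside mitochondria by immunofluorescence. Stable cells get compounds at 5 concentrations for 24 hours before fixation and staining; CCCP controls included.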
An asterisk follows results filed as active; i = inactive; ? = inconclusive; nt = no result given; ! = not confirmed by another sample; [ ] = another dose, or the depositor's remark. Most compounds without a hit are left out; they make up all but 5.8% or so of the library. Unless noted, the call rests on the fitted dose curve; in most records, active means well fitted curve in the direction sought with a large enough effect; inconclusive means small, poorly fitted or top-dose-only effect, or another doubt; inactive means no such curve, though single readings can be large; an effect the other way counts as inactive or inconclusive. Potency means the concentration at half of the fitted maximal effect.

SMILES	MCF10A rerep	SW480 rerep	KB-3-1 tox	KB-V1 MDR tox	12-LOX inh	PINK1 expr mod
NC(=O)C1CCN(C(=O)CCc2nc3sc4c(c3c(=O)[nH]2)CCCC4)CC1	-3.1%	0.0%	i	i	17.8µM*!	-5.9%
CCCSc1ncc(Cl)c(C(=O)Nc2ccccc2C)n1	nt	nt	nt	nt	17.8%	nt
CCN1/C(=C/C(C)=C/c2sc3ccccc3[n+]2CC)Sc2ccccc21	-7.2%	29.8%	0.731µM*	20.6µM*!	35.5µM*!	4.8%
COc1cc(Nc2ncnc3onc(-c4ccc(Cl)cc4)c23)cc(OC)c1	nt	nt	i	i	-13.9%	-2.0%
Cc1ccccc1OCC(O)Cn1c2ccccc2c2ccccc21 (stereo unspecified)	-7.4%	23.1µM*	i	20.6µM*	-22.2%	nt
O=C(CSc1nc(C2CC2)n(-c2ccccc2)n1)N1CCN(c2ccc(F)cc2)CC1	nt	nt	nt	nt	15.3%	nt
Cc1cc(Cl)ccc1NC(=O)C1CCCc2ccccc21 (stereo unspecified)	nt	nt	nt	nt	10.7%	nt
CCOC(=O)C1CCN(S(=O)(=O)c2ccc(-n3cnnn3)c(C)c2)CC1	11.6µM*	?	i	i	-15.5%	2.2%[38.3 µM]
COc1ccc(NC(=O)C(C)SCc2ccccc2)cc1OC (stereo unspecified)	10.1%	-82.2%	i	23.1µM*	-10.8%	3.4%
COc1cccc(CC2(CO)CCCN(Cc3[nH]c4ccc(C)cc4c3C)C2)c1 (stereo unspecified)	3.26µM*	?	?	?	?	-1.4%
COC(=O)N(C)CC(=O)NC1CCCCC1C (stereo unspecified)	nt	nt	nt	nt	-15.6%	nt
Cn1ccc2c(C(=O)NCCc3cnc[nH]3)nc(-c3cnn(Cc4ccccc4)c3)cc21	nt	nt	nt	nt	82.0%[176 µM]	nt
O=C1CSC(=S)N1/N=C/C=C/c1ccccc1	0.4%	-396.5%	i	i	?	-1.4%
COc1cc(-c2nc(-c3ccccc3)c(-c3cccs3)[nH]2)cc(OC)c1OC	?	0.3%	i	i	-16.2%	2.9%[38.3 µM]
CCOC(=O)C1C(=O)C=C(c2ccc(F)cc2)CC1c1c(F)cccc1Cl (stereo unspecified)	nt	nt	nt	nt	-26.3%	nt
CC(=O)[C@@H]1[C@@H](C(=O)c2ccccc2)[C@]2(C(=O)Nc3ccccc32)[C@H]2C=Cc3cc(F)ccc3N12	20.6µM*	?	?	?	-0.6%	-1.6%
COc1ccc(-c2cc3n(n2)C(C(=O)Nc2ccccc2F)CC(=O)N3)cc1OC (stereo unspecified)	nt	nt	nt	nt	2.6%	nt
COc1ccc(CNc2ccc3c(c2)ncn3-c2ccccc2OC)cc1	17.9%	?	i	16.4µM*	7.8%	nt
COc1ccc(NS(=O)(=O)c2ccc(-c3cnc(C4CC4)o3)cc2)cc1OC	?	3.3%	2.06µM*	?	17.3%	6.7%
O=C(CCc1ncc(-c2ccc(Cl)cc2)o1)N1CCSCC1	nt	nt	nt	nt	35.7%	nt
Cn1cc(C(=O)N(CCN2CCOCC2)C2CCCC2)c2ccccc21	nt	nt	nt	nt	-2.1%	nt
CCCN(CC(=O)Nc1cc(Cl)cc(Cl)c1)CC(=O)Nc1ccc(F)c(F)c1F	?	?	i	23.1µM*	-15.5%	?
CCC(C)NC(=O)Nc1c(NC)c2ccccc2oc1=O (stereo unspecified)	nt	nt	nt	nt	-0.1%	nt
COc1ccc(CNC(=O)Cc2ccc(NC(=O)C3=C(C)OCCS3)cc2)cc1	8.2µM*	?	1.03µM*	14.6µM*	-4.5%	3.7%
CN(C)/C=N/C1=C(C#N)C(c2cccs2)c2ccc3ccccc3c2O1 (stereo unspecified)	?	5.17µM*	2.59µM*	5.8µM*	?	1.0%
SMILES	MCF10A rerep	SW480 rerep	KB-3-1 tox	KB-V1 MDR tox	12-LOX inh	PINK1 expr mod
COc1ccc(CCc2cc(OC)cc(=O)o2)cc1	-0.9%	-5.0%	i	i	3.7%	0.1%
CN1CCN(C(=O)CN2C(=O)c3cccnc3Oc3ccc(Cl)cc32)CC1	nt	nt	nt	nt	-3.5%	nt
CC(C)(C)c1ccc(NC(=O)c2cc(C3CCCN(S(=O)(=O)c4cccc5cccnc45)C3)on2)cc1 (stereo unspecified)	nt	nt	?	23.1µM*	20.3%	-0.8%
Cc1cc(C)n(-c2nc(-c3ccc(Cl)c(Cl)c3)cs2)n1	7.08µM*	-1.6%	i	i	0.0%	4.2%
Nc1ccnn1C1CCCCC1	nt	nt	nt	nt	-2.0%	nt
O=C1NC2(CCN([S+](=O)([O-])c3cccc(C(F)(F)F)c3)CC2)Oc2ccccc21	nt	nt	nt	nt	35.9%	nt
O=c1c2cc(Br)ccc2nc(-c2cccc(C(F)(F)F)c2)n1O	?	10.6%	2.91µM*	2.31µM*	?	4.7%
Fc1ccc(Nc2ncncc2-c2ccoc2)cc1	nt	nt	nt	nt	39.8µM*	0.1%
COc1cc2c3c(c1)c(C1=NC(=S)NC1=O)c(O)n3C(C)(C)C=C2C	-0.5%	-1.0%	i	?	0.0%	-10.2%[38.3 µM]
Cc1csc(NC(=O)CSc2nnc(-c3ccoc3C)n2C(C)c2ccccc2)n1 (stereo unspecified)	?	14.6µM*	i	i	0.0%	1.4%
O=C(Nc1ccc(-n2cccn2)c(F)c1)C1CCCN(C(=O)c2cccs2)C1 (stereo unspecified)	nt	nt	nt	nt	-1.0%	nt
CN(C)C(=O)C1CN(C(=O)NC2CCCCC2)CC12CCOCC2 (stereo unspecified)	nt	nt	nt	nt	15.7%	nt
COc1ccc(NC(=O)C2(C)CCCCC(=O)N2)cc1 (stereo unspecified)	nt	nt	nt	nt	0.6%	nt
Cc1ccnc(SC(C(=O)c2ccccc2)c2ccccc2)n1 (stereo unspecified)	nt	nt	nt	nt	4.0%	nt
CCn1nnc(-c2ccccc2NC(=O)c2cc(OC)c(OC)c(OC)c2)n1	?	14.6µM*	i	i	5.0%	0.3%[38.3 µM]
COC1CN(c2cccc(F)c2)C12CCN(S(=O)(=O)Cc1ccccc1F)CC2 (stereo unspecified)	nt	nt	nt	nt	30.7%	nt
O=c1oc2ccc(Cl)cc2cc1-c1csc(Nc2ccc(F)cc2F)n1	nt	nt	nt	nt	-4.5%	nt
CCc1noc2nc(C)nc(N3CCCC(C(=O)NCc4ccccc4F)C3)c12 (stereo unspecified)	nt	nt	nt	nt	3.6%	nt
O=C(NCc1cccnc1)C1c2ccccc2C(=O)N1C1CCCCCC1 (stereo unspecified)	1.0%	-5.3%	i	18.4µM*	19.2%	-0.5%
CCC(C)SSc1ncc[nH]1 (stereo unspecified)	nt	nt	nt	nt	19.3µM*	nt
O=C(Nc1cc(Br)ccc1O)c1cc(-c2ccco2)on1	-8.5%	-1.6%	i	?	28.2µM*	11.2%
